# PubChem BioAssay (NCATS)
# Where “and” joins values, the source holds several entries; their conditions need not be identical. Equal entries are not always repeated. Values without a mark were called inactive. Results filed as inconclusive are left out. Calls of active or inactive are those of the source. Unless noted, how the calls were made is not given here.
# Key:
# astro = control astrocytes; assay: Drug repurposing screens with cells derived from glioblastoma tumor samples (AID 1345199; active means well fitted curve in the direction sought with a large enough effect; an effect the other way counts as inactive or inconclusive; further: on the % scale 0 is the no-effect control and ±100 the full control effect; nearly all actives have a fitted effect of over 40% in size); details: viability, ATP luminescence, 48 h; series mostly up to 45.9 µM
# Outline: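 Primary testing used CD133+ neurospheres from four GBM patients, seven concentrations, 48 h exposure and ATP-based viability; confirmation added three slower-growing patient lines.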
# [1] = target: Nuclear receptor subfamily 1 group I member 2 (Rattus norvegicus) (UniProt Q9R1A7); assay: qHTS assay for small molecule activators of the rat pregnane X receptor (rPXR) signaling pathway (AID 651751); details: rPXR reporter cells, luciferase (One-Glo), 24 h; further: 0% is about no effect
# Sequence of Nuclear receptor subfamily 1 group I member 2 (Rattus norvegicus) (Q9R1A7 whole entry, looked up): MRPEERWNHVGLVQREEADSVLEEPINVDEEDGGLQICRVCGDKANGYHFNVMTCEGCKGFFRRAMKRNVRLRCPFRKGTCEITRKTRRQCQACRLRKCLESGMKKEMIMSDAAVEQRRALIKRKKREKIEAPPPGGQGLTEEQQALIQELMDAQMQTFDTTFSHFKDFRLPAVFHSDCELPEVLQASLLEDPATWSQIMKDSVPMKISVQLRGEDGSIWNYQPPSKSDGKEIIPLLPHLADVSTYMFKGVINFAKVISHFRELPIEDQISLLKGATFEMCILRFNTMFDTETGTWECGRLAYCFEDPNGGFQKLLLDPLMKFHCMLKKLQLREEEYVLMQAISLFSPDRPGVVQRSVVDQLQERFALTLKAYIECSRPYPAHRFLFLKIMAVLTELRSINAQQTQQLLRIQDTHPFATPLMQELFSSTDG
# [2] = qHTS assay for small molecule activators of the human pregnane X receptor (PXR) signaling pathway (AID 720659); details: DPX-2 HepG2 CYP3A4-luciferase, 24 h; series mostly up to 92.3 µM; further: 0% is about no effect
# [3] = qHTS assay to identify inhibitors of the type 1 interferon - major histocompatibility complex class I in skeletal muscle: Counter screen cell viability and HiBit confirmation (AID 1347412; active means well fitted curve in the direction sought with a large enough effect; an effect the other way counts as inactive or inconclusive; further: on the % scale 0 is the no-effect control and ±100 the full control effect; nearly all actives have a fitted effect of over 60% in size); details: iHSKM muscle cells + IFN-b, HiBiT or CellTiter-Glo, 24 h; Viability, at 45.9 µM (top of the series)
# Outline: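 CRISPR HLA-B*08:01-HiBit immortalized human myoblasts (C25cl48) stimulated with 4 ng/ml IFN-beta and compounds (12-point 1:3, top 46 uM final) for 24 h at 37 C. Duplicate plates read by HiBit lytic luminescence or CellTiter Glo ATP.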
SMILES,outcome (astro),max response [1],outcome [2],outcome [3]
CC(=O)Nc1cccc(O)c1,inactive,-4.25%,inactive,–
C=CCNC(N)=S,inactive,-5.15%,inactive,–
CCCC(O)C(CC)CO (centres undefined),inactive,7.37%,inactive,–
CC(C)=CCC/C(C)=C/CO,inactive,1.1%,–,–
O=C1C(c2[nH]c3ccccc3c2O)=Nc2ccccc21,inactive,2.85%,inactive,–
CCCCOC(=O)c1ccc(N)cc1,inactive,15.7%,–,inactive
CC(=O)Nc1ccccc1,–,2.33%,inactive,–
Cc1ccc(C(C)C)c(O)c1,inactive,-0.755%,inactive,–
C[C@@H]1O[C@@H](OC[C@H]2O[C@@H](Oc3c(-c4ccc(O)c(O)c4)oc4cc(O)cc(O)c4c3=O)[C@H](O)[C@@H](O)[C@@H]2O)[C@H](O)[C@H](O)[C@H]1O,inactive,–,–,–
CC[C@]12CCCN3CCc4c(n(c5ccccc45)[C@@](O)(C(=O)OC)C1)[C@@H]32,inactive,–,–,–
CCN(CC)C(=O)c1cccc(C)c1,inactive,1.44% and 0.626%,inactive,–
O=C1c2cccc(O)c2C(=O)c2c(O)cccc21,inactive,4.48%,inactive,–
O=C(O)CCCCC1CCSS1 (centres undefined),inactive,-15% and -8.97%,inactive,–
O=C(OOC(=O)c1ccccc1)c1ccccc1,inactive,-0.865%,inactive,–
CC(=O)OCC(COC(C)=O)OC(C)=O,inactive,-2.17% and 2.63%,inactive,–
